Assay outcomes from PubChem.
An excerpt weighted towards active compounds, which were near 3.6% of everything screened.
LGR2 inh – inhibitors of bursicon-induced LGR2 CRE-luciferase signal, primary screen, cell-based, HEK293, CRE-luciferase reporter, bursicon stimulation | Drosophila bursicon receptor LGR2 (rickets) | bursicon-stimulated, 4 h | inhibition, % at 9.99 µM | 380,000 tested, 0.35% active;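 active = drop in luminescence signal, shown as inhibition above about 50% in the replicate tests, limit read from the data, passing the limit was not always enough; inconclusive = probably only some replicates passing the limit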;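 also: agonist challenge used bursicon conditioned medium at about half maximal strength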
EBV LMP1 NFkB – EBV LMP1-driven NF-kappaB luciferase reporter inhibitors, primary screen, cell-based, luminescence, single point; LMP1-induced NF-kappaB luciferase reporter cells; inhibition, % at 12.5 µM; 350,000 tested, 0.69% active; AID 504558, 2011; in the data active = inhibition above about 41%; inconclusive = no clear call, values can overlap the other calls;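 also: 0% = neutral control wells and 100% = reference inhibitor control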
TWEAK Fn14 block – inhibitors of TWEAK-Fn14 signaling, primary screen, luciferase reporter cells, uHTS | TWEAK-stimulated Fn14 reporter cells, luciferase luminescence, 8 h | inhibition, % at 10 µM | 360,000 tested, 2% active; in the data active = inhibition above about 50%
TROY signal inh – inhibitors of TROY-driven NF-kB signaling, primary screen, Q293 LMP1-TROYcd cells, NF-kB luciferase, uHTS | 360,000 tested, 0.98% active | inhibition, % at 10 µM | Q293 LMP1-TROYcd NF-kB luciferase reporter, 4 h;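 active = compounds whose plate-normalised and pattern-corrected inhibition of the luciferase reporter signal at the single screening dose is 50% or more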
HSF1 activator – HSF-1 activators, primary screen, NIH3T3-HGL cells, MG132 stress, luminescence, single point | NIH3T3-HGL HSF-1 luciferase reporter, 8 h; 100% = twice DMSO control signal | activation, % at 9 µM | 300,000 tested, 1.7% active;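 active = mean replicate activation of at least 50% with a set share of replicates each reaching 50%; inconclusive = only one of those two conditions met; inactive = mean below 50% and too few replicates reaching it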;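 also: 0% = median of the neutral control wells and 100% = twice that signal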
HSF1 inhib – HSF1 inhibitors in luciferase reporter cells, primary screen, cell-based, NIH3T3, luminescence | NIH3T3-HGL HSE-luciferase, MG132-induced, luminescence 8 h; hits give low values | activity change, negative = inhibition, % at 7.5 µM (by protocol) | 300,000 tested, 0.77% active | AID 2098, 2009;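 active = more than half of replicate wells show activity change below -50%, luminescence cut by over half; inconclusive = some wells, but at most half, below -50%; inactive = no replicate well below -50%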;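 also: luciferase reports HSF-1 transcriptional activity via heat shock element; 0% = median of DMSO wells and -100% = zero luminescence signal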
Active calls of the source: *; ? = inconclusive; nt = no result given.

SMILES	LGR2 inh	EBV LMP1 NFkB	TWEAK Fn14 block	TROY signal inh	HSF1 activator	HSF1 inhib
COc1ccc(Cl)c2c1[nH]c1nc(SCc3ccccn3)nnc12	-32.6	-23.8	1.5	-24.8	103.4*	43.3
COc1ccc2c(c1)[nH]c1c(N3CCSCC3)ncnc12	nt	2.0	48.3	63.5*	14.1	-6.6
CN1C(=O)c2cc(NC(=O)Nc3ccccc3)ccc2OC[C@H]2O[C@@H](CC(=O)NC3CCC3)CC[C@H]21	-6.5	nt	nt	nt	nt	nt
C[C@H](CO)N1C[C@H](C)[C@H](CN(C)S(=O)(=O)c2cn(C)cn2)Oc2c(NS(C)(=O)=O)cccc2C1=O	-3.2	nt	nt	nt	nt	nt
O=C(NCc1ccco1)c1cc(-c2cccs2)on1	nt	25.2	-45.2	-68.5	71.7*	63.3
CC(=O)c1ccc(Nc2cc(C)nc3ccc(C)cc23)cc1	62.2*	-31.1	-12.0	-28.0	-2.5	2.3
COc1ccc(CN(C)C[C@H]2Oc3ccc(NC(=O)Nc4ccc(C(F)(F)F)cc4)cc3CC(=O)N([C@@H](C)CO)C[C@H]2C)cc1	1.9	nt	nt	nt	nt	nt
COc1ccc(OCC(O)Cn2cnc(-c3ccc(Br)cc3)c2)cc1 (stereo unspecified)	nt	-27.1	-4.8	0.4	12.8	-0.3
C[C@H](CO)N1C[C@H](C)[C@@H](CN(C)Cc2ccc(Cl)c(Cl)c2)OCCCC[C@H](C)Oc2ccc(NC(=O)Nc3cccc4ccccc34)cc2C1=O	2.3	nt	nt	nt	nt	nt
O=C(NCC1CC1)[C@@H]1[C@@H](CO)[C@@H]2Cn3c(ccc(-c4cccnc4)c3=O)[C@H]1N2Cc1nccs1	-5.4	nt	nt	nt	nt	nt
Cc1c(Nc2cc(Cl)c3nonc3c2[N+](=O)[O-])c(=O)n(-c2ccccc2)n1C	103.1*	10.4	50.3*	83.6*	nt	nt
Cc1ccc(NC2=CC(=O)C(=O)c3ccccc32)c(C)c1	36.7	1.0	74.8*	74.1*	nt	nt
C=C[C@]1(C)C=C2CC[C@H]3[C@@](C)(CCC[C@@]3(C)C(=O)O)[C@@H]2CC1	nt	2.0	-16.3	31.7	nt	nt
O=C(OCn1ncc(Cl)c(Cl)c1=O)c1ccc(C(F)(F)F)cc1	7.5	-32.4	79.0*	24.6	26.7	9.2
NC(=O)CC(NC(=O)c1ccc(Br)cc1)c1ccc(NCc2ccc(F)cc2)c([N+](=O)[O-])c1 (stereo unspecified)	-1.7	-1.3	10.9	11.3	0.6	11.2
COCC(=O)Nc1ccc2c(c1)C(=O)N(C)C[C@@H](OC)[C@H](C)CN(C(=O)c1cnccn1)[C@@H](C)CO2	12.5	nt	nt	nt	nt	nt
O=c1cc(COc2ccc(Cl)c(Cl)c2)nc2sccn12	-27.6	-12.1	-43.9	-32.6	56.9*	35.0
CC(C)CN=c1cc(-c2ccccc2)oc2ccc(Cl)cc12	nt	-16.3	-36.1	-50.0	59.9*	48.0
COC(=O)CCSc1nc(N2CCOCC2)c2c(c1C#N)CC(C)(C)OC2	7.9	-4.7	-39.3	-15.4	-2.3	5.8
O=C(O)c1cc(NC(=O)C2CCCO2)cc(C(=O)O)c1 (stereo unspecified)	10.9	0.6	30.6	16.2	-16.9	-4.6
Cc1c(C(=O)NCc2ccc(Cl)c(Cl)c2)sc(=O)n1Cc1ccc(C(=O)N(C)C)cc1	8.9	nt	19.6	23.9	nt	nt
Cc1ccc(NC(=O)Nc2cccc(F)c2)nc1	-46.9	-43.7	-4.4	-69.7	24.3	17.0
Cn1nnnc1Sc1ncnc2scc(-c3ccc(Cl)cc3)c12	57.4*	32.3	75.2*	63.9*	nt	nt
Cc1nnsc1NC(=O)OCc1ccc(C(C)(C)C)cc1	-26.0	10.3	56.0*	nt	7.6	0.9
CCCCNC(=O)CSc1nc(Cc2ccccc2)nc2ccccc12	5.5	11.5	18.6	12.6	52.2*	36.1
SMILES	LGR2 inh	EBV LMP1 NFkB	TWEAK Fn14 block	TROY signal inh	HSF1 activator	HSF1 inhib
C=CCSc1nc(-c2ccccc2)c(C#N)c(=O)[nH]1	nt	0.3	2.5	10.8	-2.2	-5.5
O=C(N/N=C/c1c(O)ccc2ccccc12)c1ccc(CO)nc1	nt	19.3	-16.2	-2.6	10.3	-2.4
O=C(CCl)N1N=C(c2cccs2)CC1c1ccco1 (stereo unspecified)	1.4	-9.0	66.9*	0.8	-94.9	-94.0*
CC=Cc1ccc2n(c1=O)C[C@H]1[C@H](CO)[C@@H](C(=O)NCc3ccccc3)[C@@H]2N1CC (mixture of isomers)	1.0	nt	nt	nt	nt	nt
Cc1ccc(C(=O)Nc2ccc3ccccc3n2)cc1	-22.9	-10.7	-1.9	-14.6	58.3*	26.4
O=[N+]([O-])c1ccc(Sc2nccn2Cc2ccccc2)c([N+](=O)[O-])c1	13.0	5.1	69.5*	23.8	17.8	19.8
CCc1sc(C(=O)Nc2ccc3c(c2)OCO3)cc1C	-136.4	-31.8	-26.8	-30.4	nt	nt
O=C(CSc1ccc(Cl)cc1)N1CCN(c2c(Cl)cccc2[N+](=O)[O-])CC1	nt	-3.4	-9.1	-29.2	69.6*	47.0
C[C@@H]1CN([C@@H](C)CO)C(=O)c2cc(NC(=O)CCCCCC(=O)Nc3ccccc3N)ccc2O[C@@H]1CN(C)C(=O)Nc1ccc(F)cc1	10.7	nt	nt	nt	nt	nt
COc1ccc2c3c(n(C)c2c1)[C@H](CO)N(Cc1ccccc1F)CC31CN(C(=O)C2CCOCC2)C1	-0.1	nt	nt	nt	nt	nt
O=C(O)c1cc(-c2ccc(/C=C3/SC(=S)N(Cc4ccccc4)C3=O)o2)ccc1Cl	?	7.6	33.6	51.8*	nt	nt
C[C@@H]1CN([C@@H](C)CO)C(=O)c2cc(NS(=O)(=O)c3cn(C)cn3)ccc2O[C@@H](C)CCCCO[C@@H]1CN(C)C(=O)Nc1ccc(F)cc1	-5.4	nt	nt	nt	nt	nt
Cc1oc(-c2ccccc2F)nc1CS(=O)(=O)CC(=O)NCCCN1CC(C)CC(C)C1 (stereo unspecified)	4.2	1.2	-9.0	8.8	-1.7	5.2
CCOC(=O)N1CCN(S(=O)(=O)c2ccc(Cl)cc2)CC1	21.3	14.5	14.4	0.1	-3.5	-5.0
CC1CN(c2sc(S(C)(=O)=O)nc2S(=O)(=O)c2ccc(Cl)cc2)CC(C)O1 (stereo unspecified)	22.7	4.4	57.0*	19.5	9.0	-5.6
Cc1ccccc1Oc1cc(NC(=O)Cn2cnc([N+](=O)[O-])c2)cc([N+](=O)[O-])c1	17.9	-0.1	-35.3	24.3	74.9*	28.2
Cc1nnc(NCc2ccco2)s1	nt	4.3	-20.3	11.3	6.5	-6.9
